# Measured values as given in article PMC7862700, “An all-to-all approach to the identification of sequence-specific readers for epigenetic DNA modifications on cytosine”.
# Legend:
# Experiment in all cases: DAPPL (digital affinity profiling via proximity ligation, sequencing); 10 mM Tris-HCl pH 7.5, 50 mM NaCl, 1 mM DTT, 4% glycerol, room temperature, 30 min; GST-TFs on glutathione beads, 16-mer random dsDNA library, 0.1% formaldehyde crosslink after washing; high values mean tight binding
# FEV = target: T1, FEV (Homo sapiens, UniProt Q99581 1-238); details: protein: recombinant; tags: N-terminal GST; dsDNA, one strand shown
# T1 sequence: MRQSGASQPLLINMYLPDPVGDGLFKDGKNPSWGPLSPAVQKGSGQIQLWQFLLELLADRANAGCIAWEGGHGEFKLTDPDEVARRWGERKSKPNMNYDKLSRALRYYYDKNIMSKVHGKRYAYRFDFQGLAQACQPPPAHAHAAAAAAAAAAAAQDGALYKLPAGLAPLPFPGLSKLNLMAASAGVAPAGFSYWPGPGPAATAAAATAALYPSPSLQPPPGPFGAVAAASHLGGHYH
# Procedure, shortened: (§1)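 Pools of DNA-barcoded human transcription factors, expressed in yeast as GST fusions on glutathione beads and combined with a tag-only sample, were incubated with 200 nmole of a 16-mer random double-stranded DNA library. Incubation took 30 min at room temperature in Tris/NaCl/DTT/glycerol buffer and was followed by washing, 0.1% formaldehyde crosslinking, proximity ligation (BsaI/T4 ligase, 1 h, 37 °C), PCR amplification and sequencing on an Illumina NextSeq500. Binding signal is the ratio of a hexamer's read frequency for a factor to its frequency for the tag-only sample.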
# ETV5 = ETV5 (Homo sapiens, UniProt P41161 1-510); details: protein: recombinant; tags: N-terminal GST; dsDNA, one strand shown
# Procedure, shortened: as §1
# HSF1 = HSF1 (Homo sapiens, UniProt Q00613 1-529); details: protein: recombinant; tags: N-terminal GST; chain copies: 3; dsDNA, one strand shown
# Procedure, shortened: as §1
# SPIC = target: T2, SPIC (Homo sapiens, UniProt Q8N5J4 1-248); details: protein: recombinant; tags: N-terminal GST; dsDNA, one strand shown
# T2 sequence: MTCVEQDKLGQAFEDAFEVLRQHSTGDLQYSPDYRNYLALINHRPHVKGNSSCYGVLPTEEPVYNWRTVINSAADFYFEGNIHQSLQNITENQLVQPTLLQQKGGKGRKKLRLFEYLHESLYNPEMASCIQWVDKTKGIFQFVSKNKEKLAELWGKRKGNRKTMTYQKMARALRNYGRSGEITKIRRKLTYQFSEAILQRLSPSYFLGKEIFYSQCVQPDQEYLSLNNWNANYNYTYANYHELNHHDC
# Procedure, shortened: as §1
# ELF4 = ELF4 (Homo sapiens, UniProt Q99607 1-663); details: protein: recombinant; tags: N-terminal GST; dsDNA, one strand shown
# Procedure, shortened: as §1
# ELK4 = target: T3, ELK4 (Homo sapiens, UniProt P28324-2 1-405); details: protein: recombinant; tags: N-terminal GST; dsDNA, one strand shown
# T3 sequence: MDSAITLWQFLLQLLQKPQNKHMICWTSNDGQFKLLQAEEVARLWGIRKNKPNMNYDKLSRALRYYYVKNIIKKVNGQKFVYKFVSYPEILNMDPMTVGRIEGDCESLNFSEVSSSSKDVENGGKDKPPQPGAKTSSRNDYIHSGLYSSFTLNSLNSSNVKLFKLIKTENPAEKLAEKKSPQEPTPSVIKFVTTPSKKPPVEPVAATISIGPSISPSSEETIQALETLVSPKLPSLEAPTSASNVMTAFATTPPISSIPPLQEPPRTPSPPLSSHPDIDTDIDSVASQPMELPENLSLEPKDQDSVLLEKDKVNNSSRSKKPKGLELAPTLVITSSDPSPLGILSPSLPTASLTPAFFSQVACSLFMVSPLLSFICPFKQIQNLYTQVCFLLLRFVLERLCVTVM
# Procedure, shortened: as §1
# ETV2 = target: T4, ETV2 (Homo sapiens, UniProt O00321 1-342); details: protein: recombinant; tags: N-terminal GST; dsDNA, one strand shown
# T4 sequence: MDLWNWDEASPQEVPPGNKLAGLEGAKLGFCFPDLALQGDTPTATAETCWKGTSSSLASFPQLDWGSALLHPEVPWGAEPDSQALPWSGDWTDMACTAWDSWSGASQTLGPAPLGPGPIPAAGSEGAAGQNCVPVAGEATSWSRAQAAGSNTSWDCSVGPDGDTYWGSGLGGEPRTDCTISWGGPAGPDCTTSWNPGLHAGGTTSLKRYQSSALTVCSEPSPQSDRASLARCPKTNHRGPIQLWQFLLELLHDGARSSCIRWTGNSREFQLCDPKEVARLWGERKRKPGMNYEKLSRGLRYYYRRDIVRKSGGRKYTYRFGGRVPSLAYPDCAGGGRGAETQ
# Procedure, shortened: as §1
# ELF3 = target: T5, ELF3 (Homo sapiens, UniProt P78545 1-371); details: protein: recombinant; tags: N-terminal GST; dsDNA, one strand shown
# T5 sequence: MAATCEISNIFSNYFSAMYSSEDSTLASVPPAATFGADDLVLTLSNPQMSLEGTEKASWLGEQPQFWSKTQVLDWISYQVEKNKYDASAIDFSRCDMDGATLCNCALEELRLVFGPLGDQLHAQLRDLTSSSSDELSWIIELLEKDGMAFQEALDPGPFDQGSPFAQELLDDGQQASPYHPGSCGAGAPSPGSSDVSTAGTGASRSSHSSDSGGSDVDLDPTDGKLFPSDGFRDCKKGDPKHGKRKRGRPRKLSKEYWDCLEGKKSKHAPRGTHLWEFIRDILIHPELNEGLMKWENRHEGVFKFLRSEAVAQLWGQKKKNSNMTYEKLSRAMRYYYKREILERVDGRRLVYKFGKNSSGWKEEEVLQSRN
# Procedure, shortened: as §1
# CRX = CRX (Homo sapiens, UniProt O43186 1-299); details: protein: recombinant; tags: N-terminal GST; dsDNA, one strand shown
# Procedure, shortened: as §1
# ETV1 = ETV1 (Homo sapiens, UniProt P50549 1-477); details: protein: recombinant; tags: N-terminal GST; dsDNA, one strand shown
# Procedure, shortened: as §1
# Chain of CRX (O43186 whole entry): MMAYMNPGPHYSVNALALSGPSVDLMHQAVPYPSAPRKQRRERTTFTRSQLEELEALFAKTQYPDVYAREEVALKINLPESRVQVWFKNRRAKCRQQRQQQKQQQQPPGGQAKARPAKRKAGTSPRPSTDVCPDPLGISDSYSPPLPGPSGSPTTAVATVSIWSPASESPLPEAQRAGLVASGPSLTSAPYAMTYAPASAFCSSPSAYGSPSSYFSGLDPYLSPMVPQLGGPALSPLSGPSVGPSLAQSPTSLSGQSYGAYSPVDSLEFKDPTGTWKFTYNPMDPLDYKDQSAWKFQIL
# Chain of ETV1 (P50549 whole entry): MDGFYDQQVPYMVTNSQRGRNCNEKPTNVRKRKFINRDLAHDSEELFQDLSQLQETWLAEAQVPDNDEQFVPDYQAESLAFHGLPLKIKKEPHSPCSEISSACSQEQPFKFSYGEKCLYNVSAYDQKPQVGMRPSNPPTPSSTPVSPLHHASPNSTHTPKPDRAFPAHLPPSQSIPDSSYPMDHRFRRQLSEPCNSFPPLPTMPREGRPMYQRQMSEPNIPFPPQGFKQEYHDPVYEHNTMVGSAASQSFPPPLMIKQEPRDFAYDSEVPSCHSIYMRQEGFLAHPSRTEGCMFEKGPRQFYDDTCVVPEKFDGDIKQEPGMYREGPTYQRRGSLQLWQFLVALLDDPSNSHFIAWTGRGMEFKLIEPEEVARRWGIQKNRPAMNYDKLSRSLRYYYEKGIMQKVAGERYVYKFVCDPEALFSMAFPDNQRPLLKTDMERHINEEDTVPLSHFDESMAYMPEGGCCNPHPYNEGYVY
# Chain of ELF4 (Q99607 whole entry): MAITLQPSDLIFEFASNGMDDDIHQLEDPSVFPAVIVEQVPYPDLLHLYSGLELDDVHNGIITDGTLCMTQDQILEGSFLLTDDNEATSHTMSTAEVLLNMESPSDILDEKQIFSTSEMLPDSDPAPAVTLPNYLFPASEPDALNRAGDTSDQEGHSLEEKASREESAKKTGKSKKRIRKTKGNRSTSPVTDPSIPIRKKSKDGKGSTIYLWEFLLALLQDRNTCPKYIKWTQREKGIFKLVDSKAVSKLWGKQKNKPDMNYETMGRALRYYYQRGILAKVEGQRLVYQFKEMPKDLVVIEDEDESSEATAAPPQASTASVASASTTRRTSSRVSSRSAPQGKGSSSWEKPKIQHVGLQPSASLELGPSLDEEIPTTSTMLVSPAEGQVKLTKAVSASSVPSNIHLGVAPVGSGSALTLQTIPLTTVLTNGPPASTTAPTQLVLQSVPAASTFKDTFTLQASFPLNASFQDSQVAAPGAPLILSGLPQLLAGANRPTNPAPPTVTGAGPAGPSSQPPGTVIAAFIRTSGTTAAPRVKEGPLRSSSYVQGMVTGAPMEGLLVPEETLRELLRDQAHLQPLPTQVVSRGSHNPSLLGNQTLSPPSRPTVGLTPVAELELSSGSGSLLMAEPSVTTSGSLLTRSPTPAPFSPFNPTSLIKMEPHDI
# Chain of HSF1 (Q00613 whole entry): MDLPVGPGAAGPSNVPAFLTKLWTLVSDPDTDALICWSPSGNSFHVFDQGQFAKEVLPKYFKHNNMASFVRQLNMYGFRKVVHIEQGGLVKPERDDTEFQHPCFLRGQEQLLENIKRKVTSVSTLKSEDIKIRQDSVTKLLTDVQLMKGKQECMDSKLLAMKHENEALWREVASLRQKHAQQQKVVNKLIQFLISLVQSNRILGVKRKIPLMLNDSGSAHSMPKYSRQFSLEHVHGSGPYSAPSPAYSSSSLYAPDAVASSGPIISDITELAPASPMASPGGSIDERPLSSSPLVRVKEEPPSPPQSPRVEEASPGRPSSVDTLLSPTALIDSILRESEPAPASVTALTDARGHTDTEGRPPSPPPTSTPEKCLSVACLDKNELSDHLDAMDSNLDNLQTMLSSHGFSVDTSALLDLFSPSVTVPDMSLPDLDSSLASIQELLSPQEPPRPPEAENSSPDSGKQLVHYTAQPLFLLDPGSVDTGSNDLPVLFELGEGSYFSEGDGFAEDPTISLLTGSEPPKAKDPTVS
# Chain of ETV5 (P41161 whole entry): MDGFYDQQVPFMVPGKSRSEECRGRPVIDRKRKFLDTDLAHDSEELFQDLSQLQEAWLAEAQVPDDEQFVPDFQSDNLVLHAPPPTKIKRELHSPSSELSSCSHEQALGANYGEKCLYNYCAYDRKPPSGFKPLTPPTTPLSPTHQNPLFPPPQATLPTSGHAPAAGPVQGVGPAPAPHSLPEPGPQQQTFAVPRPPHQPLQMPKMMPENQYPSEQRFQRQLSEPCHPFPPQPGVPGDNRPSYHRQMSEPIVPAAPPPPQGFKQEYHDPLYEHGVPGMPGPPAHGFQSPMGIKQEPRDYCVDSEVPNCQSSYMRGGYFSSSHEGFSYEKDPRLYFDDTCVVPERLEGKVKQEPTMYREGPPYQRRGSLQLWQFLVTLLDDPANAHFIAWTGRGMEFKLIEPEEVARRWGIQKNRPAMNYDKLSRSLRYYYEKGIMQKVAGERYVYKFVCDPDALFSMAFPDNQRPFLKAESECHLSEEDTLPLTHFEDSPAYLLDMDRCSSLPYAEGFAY
Sequence,binding signal (FEV),binding signal (ETV5),binding signal (HSF1),binding signal (SPIC),binding signal (ELF4),binding signal (ELK4),binding signal (ETV2),binding signal (ELF3),binding signal (CRX),binding signal (ETV1)
ATTACC,"1.25 fold enrichment (6-mer frequency, TF over GST control)","1.36 fold enrichment (6-mer frequency, TF over GST control)","1.58 fold enrichment (6-mer frequency, TF over GST control)","1.26 fold enrichment (6-mer frequency, TF over GST control)","1.17 fold enrichment (6-mer frequency, TF over GST control)","1.21 fold enrichment (6-mer frequency, TF over GST control)","1.4 fold enrichment (6-mer frequency, TF over GST control)","1.1 fold enrichment (6-mer frequency, TF over GST control)","2.17 fold enrichment (6-mer frequency, TF over GST control)","1.23 fold enrichment (6-mer frequency, TF over GST control)"
TACGAA,"1.29 fold enrichment (6-mer frequency, TF over GST control)","1.21 fold enrichment (6-mer frequency, TF over GST control)","1.38 fold enrichment (6-mer frequency, TF over GST control)","1.11 fold enrichment (6-mer frequency, TF over GST control)","1.31 fold enrichment (6-mer frequency, TF over GST control)","1.23 fold enrichment (6-mer frequency, TF over GST control)","1.16 fold enrichment (6-mer frequency, TF over GST control)","1.25 fold enrichment (6-mer frequency, TF over GST control)","1.32 fold enrichment (6-mer frequency, TF over GST control)","1.24 fold enrichment (6-mer frequency, TF over GST control)"
TTTGTT,"1.19 fold enrichment (6-mer frequency, TF over GST control)","1.25 fold enrichment (6-mer frequency, TF over GST control)","1.3 fold enrichment (6-mer frequency, TF over GST control)","1.29 fold enrichment (6-mer frequency, TF over GST control)","1.3 fold enrichment (6-mer frequency, TF over GST control)","1.46 fold enrichment (6-mer frequency, TF over GST control)","1.33 fold enrichment (6-mer frequency, TF over GST control)","1.35 fold enrichment (6-mer frequency, TF over GST control)","1.46 fold enrichment (6-mer frequency, TF over GST control)","1.25 fold enrichment (6-mer frequency, TF over GST control)"
TACCTT,"1.34 fold enrichment (6-mer frequency, TF over GST control)","1.4 fold enrichment (6-mer frequency, TF over GST control)","1.3 fold enrichment (6-mer frequency, TF over GST control)","1.3 fold enrichment (6-mer frequency, TF over GST control)","1.38 fold enrichment (6-mer frequency, TF over GST control)","1.46 fold enrichment (6-mer frequency, TF over GST control)","1.6 fold enrichment (6-mer frequency, TF over GST control)","1.31 fold enrichment (6-mer frequency, TF over GST control)","1.55 fold enrichment (6-mer frequency, TF over GST control)","1.5 fold enrichment (6-mer frequency, TF over GST control)"
CTTAGG,"1.11 fold enrichment (6-mer frequency, TF over GST control)","1.15 fold enrichment (6-mer frequency, TF over GST control)","1.29 fold enrichment (6-mer frequency, TF over GST control)","1.3 fold enrichment (6-mer frequency, TF over GST control)","1.16 fold enrichment (6-mer frequency, TF over GST control)","1.04 fold enrichment (6-mer frequency, TF over GST control)","1.23 fold enrichment (6-mer frequency, TF over GST control)","1.49 fold enrichment (6-mer frequency, TF over GST control)","1.8 fold enrichment (6-mer frequency, TF over GST control)","1.19 fold enrichment (6-mer frequency, TF over GST control)"
CTACTG,"1.33 fold enrichment (6-mer frequency, TF over GST control)","1.35 fold enrichment (6-mer frequency, TF over GST control)","1.24 fold enrichment (6-mer frequency, TF over GST control)","1.32 fold enrichment (6-mer frequency, TF over GST control)","1.26 fold enrichment (6-mer frequency, TF over GST control)","1.26 fold enrichment (6-mer frequency, TF over GST control)","1.4 fold enrichment (6-mer frequency, TF over GST control)","1.3 fold enrichment (6-mer frequency, TF over GST control)","1.08 fold enrichment (6-mer frequency, TF over GST control)","1.3 fold enrichment (6-mer frequency, TF over GST control)"
TTCTAG,"1.15 fold enrichment (6-mer frequency, TF over GST control)","1.11 fold enrichment (6-mer frequency, TF over GST control)","7.56 fold enrichment (6-mer frequency, TF over GST control)","1.29 fold enrichment (6-mer frequency, TF over GST control)","1.22 fold enrichment (6-mer frequency, TF over GST control)","1.22 fold enrichment (6-mer frequency, TF over GST control)","1.18 fold enrichment (6-mer frequency, TF over GST control)","1.42 fold enrichment (6-mer frequency, TF over GST control)","2.67 fold enrichment (6-mer frequency, TF over GST control)","1.2 fold enrichment (6-mer frequency, TF over GST control)"
